# From PubChem BioAssay
# Results filed as inconclusive are left out. Calls of active or inactive are those of the source.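 How the source made its calls, unless noted: active means viability increase at or above a cutoff of the median across tested compounds plus 3 SD (cut at about 8.5% in these data, passing the limit was not always enough); inconclusive means some gains above the cutoff, reason not given; inactive means the rest.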
# Columns and labels:
# [1] = Her2 expression decrease, cell viability multiplex – SKBR3 breast tumor cells, AlphaScreen, ATP viability, primary screen (AID 461;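 active means Her2 level under about 52% in both replicate screens, with viability over 70% of control, limit read from the data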;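 on Her2 level: lower value means less Her2 protein in the cells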;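 on viability: percent of carrier control wells set as 100% viability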); details: SKBR3 Her2 protein level, 18-24 h, measured here: SKBR3 viability, ATP luminescence, at 10 µM
# [2] = target: Receptor tyrosine-protein kinase erbB-2 (Homo sapiens) (UniProt P04626); experiment: as above; details: 18-24 h, at 10 µM, stronger effect = lower value
# [3] = reduced viability of SK-BR-3 breast cancer cells – cell-based, 24 h, human, pilot screen (AID 572;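 active means viability at or below 10% of carrier control in both of two separate runs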;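 further: compound exposure lasted between 18 and 24 h rather than exactly 24 h; 100% = carrier-treated control wells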); details: SK-BR-3 viability, CellTiter-Glo luminescence, at 10 µM, stronger effect = lower value
# [4] = HUVEC growth inhibition – cell-based, human, primary screen (AID 575;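 active means viability at or below 30% in both replicate assays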;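 further: 100% = median of untreated cell wells with 0.1% DMSO on each plate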); details: HUVEC proliferation, CellTiter-Glo luminescence, 72 h; at 10 µM; stronger effect = lower value
# [5] = H69AR cell proliferation blockers – human, duplicate replicates, primary screen (AID 580;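 active means viability at or under a set limit in both replicates, limit being median viability minus 3 SD, cut at about 48% in these data, passing the limit was not always enough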;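 further: 100% = mean luminescence of untreated wells and 0% = no signal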); details: H69AR lung tumor cells viability, ATP luminescence, 72 h; at 10 µM; stronger effect = lower value
# [6] = MRP1 drug-resistance reversers in H69AR cells – cell-based, doxorubicin co-treatment, pilot screen (AID 601;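 active means viability loss from added drug above about 55%, and viability with drug at most 40%, in both replicates, limit read from the data, passing the limit was not always enough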); details: CellTiter-Glo, 72 h, at 10 µM; for differential viability (reversal): stronger effect = higher value
# [7] = yeast transport mutant growth inhibition pilot in 384-well plates, post-Golgi transport modulator project (AID 636; in the data active means inhibition above about 31%); details: absorbance 615 nm, about 18 h, stronger effect = higher value
# [8] = growth suppression of yeast trafficking mutant, preliminary HTS, modulators of trafficking downstream of Golgi apparatus project, 1536-format plate, OD 615 nm (AID 637; in the data active means inhibition above about 30%); details: yeast transport mutant growth, absorbance 615 nm, 18 h; stronger effect = higher value
# [9] = S. cerevisiae growth inhibition in permissive medium (OD615), pilot counter-assay for S. cerevisiae lifespan shortening project, permissive growth control (AID 705;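 active means growth inhibition above 25% in both replicates, a cutoff set 3 SD above the mean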); details: OD615, 24 h, at 10 µM, stronger effect = higher value
# [10] = S. cerevisiae growth inhibition in restrictive medium, OD615, pilot screen, restrictive growth control, yeast lifespan reduction project (AID 706;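 active means growth inhibition above a set limit, 3 SD over mean compound inhibition, in both replicates, cut at about 43% in these data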;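 further: modified DeaD lifespan yeast strain shifted to restrictive glucose medium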); details: OD615, 48 h, at 10 µM, stronger effect = higher value
# [11] = doxorubicin toxicity protection in MRP-1 cells – H69AR cells, CellTiter-Glo, duplicate, MRP-1 activator project, pilot screen (AID 807); details: H69AR viability with doxorubicin, CellTiter-Glo luminescence; at 10 µM; stronger effect = higher value;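 further: compound pretreatment 18-22 h then 72 h combined with doxorubicin; 0% = doxorubicin alone and 100% = vehicle without doxorubicin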
# [12] = viability of HCT116 without oncogenic beta-catenin – human colon tumor cells, pilot screen (AID 823;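 active means cell viability at or below a set limit in both duplicate runs, the limit being the all-compound median minus 4 SD, cut at about 23% in these data, passing the limit was not always enough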;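 further: 0% = wells killed by 20 µM Hyamine and 100% = untreated DMSO cell wells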); details: HCT116 beta-catenin knockout viability, CellTiter-Glo, 60 h; at 10 µM; stronger effect = lower value
# [13] = viability of PTEN-null HCT116 cells – cell-based, HCT116 clonal line, CellTiter-Glo, pilot screen (AID 824;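 active means viability at or below 27.92% in each of two runs, the all-compound median minus 4 SD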;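 further: 0% = 20 µM Hyamine control and 100% = vehicle cell control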); details: HCT116 PTEN-deleted viability, 60 h, at 10 µM, stronger effect = lower value
# [14] = RAM pathway blockade in budding yeast – dse1pr::URA3 reporter, 5-FOA selection, pilot screen (AID 869;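 active means inhibition over a set limit, the all-compound mean plus 3 SD, in both replicate runs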;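 further: 0% = DMSO wells with no growth and 100% = 10 µM 1-NA-PP1 with full growth; RAM network block rescues cells from 5-FOA so hits raise OD615 growth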); details: S. cerevisiae dse1pr::URA3 5-FOA growth, OD615, 2 d; at 10 µM; stronger effect = higher value; strain carries analog-sensitive mutant Cbk1 kinase
# [15] = RAM signaling pathway blockade in yeast – S. cerevisiae, Pdr1DBD-CYC8 efflux-inhibited sensitized strain, primary screen (AID 1298;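 active means RAM network inhibition above 8.4% in each of two replicates, 3 SD over the compound average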;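 further: 0% = DMSO untreated cells without growth and 100% = 10 µM 1-NA-PP1 full growth; higher means more yeast growth rescued from 5-FOA killing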); details: S. cerevisiae cbk1-as DSE1-URA3 strain, 5-FOA growth OD615, 2 d; at 50 µM; stronger effect = higher value
# [16] = H69AR cells + 2 uM doxorubicin, measured here: viability with 2 uM doxorubicin, stronger effect = lower value
# [17] = H69AR cells, compound alone cytotoxicity
# Sequence of Receptor tyrosine-protein kinase erbB-2 (Homo sapiens) (P04626 whole entry, looked up): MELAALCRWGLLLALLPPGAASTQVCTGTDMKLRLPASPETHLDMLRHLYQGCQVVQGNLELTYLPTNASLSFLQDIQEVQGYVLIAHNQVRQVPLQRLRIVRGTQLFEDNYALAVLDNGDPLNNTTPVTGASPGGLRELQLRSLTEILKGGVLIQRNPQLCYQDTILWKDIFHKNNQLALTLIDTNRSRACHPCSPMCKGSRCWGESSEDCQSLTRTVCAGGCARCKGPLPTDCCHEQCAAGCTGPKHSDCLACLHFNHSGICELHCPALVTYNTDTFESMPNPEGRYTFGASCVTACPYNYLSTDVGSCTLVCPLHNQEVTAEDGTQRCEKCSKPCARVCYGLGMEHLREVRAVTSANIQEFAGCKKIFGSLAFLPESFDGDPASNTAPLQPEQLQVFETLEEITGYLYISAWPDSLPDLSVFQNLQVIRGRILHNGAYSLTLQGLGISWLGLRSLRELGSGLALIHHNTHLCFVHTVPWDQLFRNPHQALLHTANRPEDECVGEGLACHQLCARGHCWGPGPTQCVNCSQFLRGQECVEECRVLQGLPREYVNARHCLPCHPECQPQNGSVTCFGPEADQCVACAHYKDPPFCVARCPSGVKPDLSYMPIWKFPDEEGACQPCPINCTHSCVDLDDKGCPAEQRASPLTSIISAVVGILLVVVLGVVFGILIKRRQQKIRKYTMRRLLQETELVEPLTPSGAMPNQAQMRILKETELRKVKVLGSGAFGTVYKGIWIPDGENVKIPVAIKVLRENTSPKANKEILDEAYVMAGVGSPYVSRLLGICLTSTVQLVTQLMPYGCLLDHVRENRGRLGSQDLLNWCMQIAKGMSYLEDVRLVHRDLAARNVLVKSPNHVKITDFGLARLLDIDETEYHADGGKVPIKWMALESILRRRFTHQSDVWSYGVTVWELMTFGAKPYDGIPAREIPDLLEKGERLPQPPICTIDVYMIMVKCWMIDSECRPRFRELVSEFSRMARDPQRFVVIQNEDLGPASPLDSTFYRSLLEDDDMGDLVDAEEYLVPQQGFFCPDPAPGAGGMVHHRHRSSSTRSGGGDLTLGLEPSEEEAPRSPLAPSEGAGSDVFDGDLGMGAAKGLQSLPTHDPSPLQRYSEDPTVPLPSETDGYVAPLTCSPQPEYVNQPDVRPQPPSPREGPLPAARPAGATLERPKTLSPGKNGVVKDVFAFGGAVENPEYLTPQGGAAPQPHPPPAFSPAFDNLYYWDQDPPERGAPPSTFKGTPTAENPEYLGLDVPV
SMILES,viability [1],Her2 level [2],viability [3],viability [4],viability [5],differential viability (reversal) ([6]; H69AR cells + 2 uM doxorubicin),"viability [6, 16]","viability [6, 17]",inhibition [7],inhibition [8],growth inhibition [9],growth inhibition [10],viability increase [11],viability [12],viability [13],inhibition [14],RAM network inhibition [15]
Cc1ccc(-n2ncc3c(=O)[nH]c(SC(C)C)nc32)cc1,93%,104% (inactive),93% (inactive),84.9% (inactive),80.1% (inactive),11.3% (inactive),68.7%,80.1%,-4.4% (inactive),-6% (inactive),-3.77% (inactive),-5.77% (inactive),-3.9% (inactive),98.4% (inactive),87.4% (inactive),3.35% (inactive),4.11% (inactive)
CCn1cc(C(=O)NCc2ccccc2OC)c(=O)c2cc(S(=O)(=O)N(C)C)ccc21,78.5%,89% (inactive),78.5% (inactive),78.3% (inactive),77.6% (inactive),9.22% (inactive),68.4%,77.6%,-5.6% (inactive),0.17% (inactive),-8.34% (inactive),-17.1% (inactive),-5.34% (inactive),87.1% (inactive),85.5% (inactive),1.88% (inactive),2.36% (inactive)
COc1cccc(NC(=O)c2nnn(Cc3ccc(Br)cc3F)c2N)c1,98%,89% (inactive),98% (inactive),59.4% (inactive),72% (inactive),2.77% (inactive),69.2%,72%,-3.33% (inactive),2.46% (inactive),-7.21% (inactive),-5.7% (inactive),-0.51% (inactive),94.5% (inactive),95.7% (inactive),1.61% (inactive),5.85% (inactive)
COc1ccc(NC(=O)CSc2nnc(Cc3cccn3C)n2-c2ccc(F)cc2)cc1,96%,112% (inactive),96% (inactive),94.4% (inactive),94.8% (inactive),-14.7% (inactive),110%,94.8%,-2.27% (inactive),-6.5% (inactive),4.66% (inactive),11.6% (inactive),-2.27% (inactive),88.8% (inactive),86% (inactive),2.56% (inactive),8.6% (inactive)
COc1ccc(NS(=O)(=O)c2coc(C(N)=O)c2)cc1Cl,101%,110% (inactive),101% (inactive),119% (inactive),99.1% (inactive),-8.07% (inactive),107%,99.1%,0% (inactive),11% (inactive),-21.1% (inactive),-10.9% (inactive),-0.71% (inactive),108% (inactive),102% (inactive),1.92% (inactive),1.58% (inactive)
CCN(CC)C(=O)Oc1ccccc1NC(C)=O,102%,92% (inactive),102% (inactive),107% (inactive),90.5% (inactive),-0.19% (inactive),90.7%,90.5%,-5.14% (inactive),-3% (inactive),1.79% (inactive),-2.54% (inactive),-0.54% (inactive),92.2% (inactive),96.1% (inactive),0.84% (inactive),-0.6% (inactive)
CC(=O)NC(C)C(=O)OCC(=O)Nc1ccc(Br)cc1 (stereo not given),95%,80.5% (inactive),95% (inactive),93.9% (inactive),94.5% (inactive),4.86% (inactive),89.7%,94.5%,0.13% (inactive),-4.17% (inactive),-14.2% (inactive),-18.7% (inactive),0.09% (inactive),99.7% (inactive),100% (inactive),2.33% (inactive),1.92% (inactive)
CCN1C(=O)c2ccccc2S(=O)c2ccc(C(=O)NC3CC3)cc21 (stereo not given),100%,93.5% (inactive),100% (inactive),105% (inactive),105% (inactive),16% (inactive),88.7%,105%,-2.8% (inactive),3.77% (inactive),4.88% (inactive),1.4% (inactive),-2.52% (inactive),97.6% (inactive),95.3% (inactive),0.16% (inactive),1.98% (inactive)
COc1ccc(-c2nc(CSCC(=O)N3CCN(c4cccc(C)c4)C(C)C3)c(C)o2)cc1OC (stereo not given),102%,67.5% (inactive),102% (inactive),54.6% (inactive),85.7% (inactive),-5.97% (inactive),91.7%,85.7%,-2.27% (inactive),1.33% (inactive),-4.45% (inactive),8.39% (inactive),0.02% (inactive),56.9% (inactive),56.4% (inactive),1.96% (inactive),7.25% (inactive)
COc1ccc(CCNc2oc(COc3ccccc3Cl)nc2C#N)cc1OC,90%,87% (inactive),90% (inactive),56.8% (inactive),92.2% (inactive),-4.1% (inactive),96.3%,92.2%,-1.6% (inactive),-1.83% (inactive),-10% (inactive),-0.295% (inactive),-1.73% (inactive),88.5% (inactive),73.2% (inactive),1.5% (inactive),2.3% (inactive)
